Results from PubChem BioAssay (NCI).
About 83,000 compounds went through this panel and 20% of them were active in at least one assay; those are over-represented in the sample as a whole.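 Each cell line was grown in a 96-well plate and treated with one concentration of compound for 48 hours. Values below 10 were considered active.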 Calls of active or inactive are those of the source.

Assays:
Test in all cases: NCI-60 one-dose screen, 48 h (100 = growth as untreated, 0 = no growth, -100 = all killed)
Settings in all cases: 10 µM unless noted
SK-MEL-2 melanoma = system: SK-MEL-2 melanoma
EKVX NSCLC = system: EKVX NSCLC
SN12C renal = system: SN12C renal
UO-31 renal = system: UO-31 renal
TK-10 renal = system: TK-10 renal
ACHN renal = system: ACHN renal
CAKI-1 renal = system: CAKI-1 renal
A498 renal = system: A498 renal
CCRF-CEM leukemia = system: CCRF-CEM leukemia
MOLT-4 leukemia = system: MOLT-4 leukemia

Measured: growth

COc1cc(/C=C2\C(=O)Nc3ccc(N(C)C)cc32)cc(OC)c1OC
active: A498 renal -18.2%
inactive: SK-MEL-2 melanoma 61.2% | EKVX NSCLC 34.4% | SN12C renal 25.2% | UO-31 renal 35.2% | TK-10 renal 42.3% | ACHN renal 41.6% | CAKI-1 renal 22.2% | CCRF-CEM leukemia 21.9% | MOLT-4 leukemia 36.2%

COc1cccc2nc(Nc3cccc(NC(=O)c4cc(N5CCOCC5)cc(C(F)(F)F)c4)c3)ccc12
inactive: SK-MEL-2 melanoma 79.4% | EKVX NSCLC 64% | SN12C renal 57% | UO-31 renal 42.3% | TK-10 renal 65.9% | ACHN renal 45.1% | CAKI-1 renal 60.7% | A498 renal 99.4% | CCRF-CEM leukemia 48.9% | MOLT-4 leukemia 35.2%

CCOCC(O)(c1ccc(Cl)cc1)c1ccc(Cl)cc1
inactive: SK-MEL-2 melanoma 102% | EKVX NSCLC 94.1% | SN12C renal 105% | UO-31 renal 91.3% | TK-10 renal 110% | ACHN renal 98.7% | CAKI-1 renal 88.2% | A498 renal 112% | CCRF-CEM leukemia 96.1% | MOLT-4 leukemia 88.7%

O=C(Nc1ccc(Br)cc1)Nc1ccccc1Cl
inactive: SK-MEL-2 melanoma 92% | EKVX NSCLC 70.9% | SN12C renal 84.7% | UO-31 renal 58.9% | TK-10 renal 125% | ACHN renal 84.4% | CAKI-1 renal 55.2% | A498 renal 86.9% | CCRF-CEM leukemia 94.8% | MOLT-4 leukemia 63.9%

COc1ccc(/C(=C\c2cc(OC)c(OC)c(OC)c2)C(=O)Nc2nc3ccc(Cl)cc3s2)cc1
inactive: SK-MEL-2 melanoma 94.8% | EKVX NSCLC 80.5% | SN12C renal 96.9% | UO-31 renal 76.4% | TK-10 renal 92.4% | ACHN renal 103% | CAKI-1 renal 83.2% | A498 renal 97.4% | CCRF-CEM leukemia 85% | MOLT-4 leukemia 64.4%

CC(C)OC(=O)c1ccc([N+](=O)[O-])cc1
inactive: SK-MEL-2 melanoma 122% | EKVX NSCLC 96% | SN12C renal 97.7% | UO-31 renal 104% | TK-10 renal 113% | ACHN renal 114% | CAKI-1 renal 103% | A498 renal 79.2% | CCRF-CEM leukemia 103% | MOLT-4 leukemia 113%

COc1ccc(NC(=O)/C=C/c2ccc(NC(=O)N3CCCC3)cc2)cn1
inactive: SK-MEL-2 melanoma 104% | EKVX NSCLC 92.8% | SN12C renal 98.7% | UO-31 renal 100% | TK-10 renal 104% | ACHN renal 114% | CAKI-1 renal 100% | A498 renal 99.4% | CCRF-CEM leukemia 97% | MOLT-4 leukemia 101%

CCOC(C)(c1ccc(Cl)cc1)C1CCNCC1 (stereo not given)
inactive: SK-MEL-2 melanoma 106% | EKVX NSCLC 72.9% | SN12C renal 100% | UO-31 renal 80.6% | TK-10 renal 96.1% | ACHN renal 98.4% | CAKI-1 renal 100% | A498 renal 86.1% | CCRF-CEM leukemia 109% | MOLT-4 leukemia 81.7%

CC(C)c1[nH]ncc1-c1nc2ccc3[nH]ncc3c2c2c1CCCC2
inactive: SK-MEL-2 melanoma 68.6% | EKVX NSCLC 13.5% | SN12C renal 35.2% | UO-31 renal 12.3% | TK-10 renal 22.7% | ACHN renal 16.8% | CAKI-1 renal 17.6% | CCRF-CEM leukemia 28.8%
active: A498 renal -12.7% | MOLT-4 leukemia 9.07%

COc1ccc(-c2oc(=O)ccc2-c2cc(OC)c(OC)c(OC)c2)cc1F
inactive: SK-MEL-2 melanoma 92.8% | EKVX NSCLC 99.6% | SN12C renal 87.9% | UO-31 renal 47.3% | TK-10 renal 88.2% | ACHN renal 87.1% | CAKI-1 renal 52.9% | A498 renal 83.4% | CCRF-CEM leukemia 57.6% | MOLT-4 leukemia 83.6%

COc1cc(/C=C/C(=O)c2c(C)nc3ccccc3c2C)ccc1OCCCOc1cc2c(cc1OC)C(=O)N1CCC[C@H]1C=N2
active: SK-MEL-2 melanoma -61.3% | EKVX NSCLC -76.4% | TK-10 renal -65.8% | ACHN renal -41.2% | CAKI-1 renal 4.18% | A498 renal -76.4% | CCRF-CEM leukemia -48.6% | MOLT-4 leukemia -25.5%
inactive: SN12C renal 10.2% | UO-31 renal 14.2%

O=C(/C=C/c1cccc([N+](=O)[O-])c1)c1ccc(Nc2nc(N3CCCCC3)nc(N3CCCCC3)n2)cc1
inactive: SK-MEL-2 melanoma 105% | EKVX NSCLC 92.3% | SN12C renal 96.3% | UO-31 renal 75.1% | TK-10 renal 108% | ACHN renal 102% | CAKI-1 renal 89.6% | A498 renal 80.9% | CCRF-CEM leukemia 104% | MOLT-4 leukemia 93.4%

Clc1cn2cc(-c3ccc(Cl)c(Cl)c3Cl)nc2s1
inactive: SK-MEL-2 melanoma 101% | EKVX NSCLC 110% | SN12C renal 101% | UO-31 renal 79.2% | TK-10 renal 165% | ACHN renal 101% | CAKI-1 renal 88.1% | A498 renal 110% | CCRF-CEM leukemia 107% | MOLT-4 leukemia 85.5%

Cc1c(O)c(=O)n(-c2ccccc2)n1C
inactive: SK-MEL-2 melanoma 112% | EKVX NSCLC 120% | SN12C renal 98.2% | UO-31 renal 79.6% | TK-10 renal 112% | ACHN renal 96.5% | CAKI-1 renal 107% | A498 renal 120% | CCRF-CEM leukemia 118% | MOLT-4 leukemia 84.2%
